# Laboratory results published in PubChem BioAssay (NCATS).
# Results filed as inconclusive are left out. Activity calls are given as the source filed them. Unless noted, calls come from the whole dose curve; as a rule, active = well fitted cell-killing curve with a large enough effect; inconclusive = small, poorly fitted or top-dose-only effect, or effect the other way; inactive = no such curve, though single readings can be large or run the other way.
# Legend:
# [1] = Quantitative High-Throughput drug screen in 47 multiple myeloma cell lines against the NCATS MIPE library collection: VP6_DJ cell viability assay (AID 1919867); note: nearly all actives have a fitted effect of over 40% in size; note: potency is the fitted concentration of half-maximal effect
# How it was run: (§1)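 500 cells/well; MIPE 4.0 drugs pin-transferred; 48 h, 37C, 5% CO2. CellTiter-Glo, 5 min RT, luminescence. Controls: DMSO 100%, media 0%.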
# [2] = Quantitative High-Throughput drug screen in 47 multiple myeloma cell lines against the NCATS MIPE library collection: PE2_PLB cell viability assay (AID 1919869); note: nearly all actives have a fitted effect of over 35% in size; note: potency is the fitted concentration of half-maximal effect
# How it was run: as §1
# [3] = Quantitative High-Throughput drug screen in 47 multiple myeloma cell lines against the NCATS MIPE library collection: PCM6_Riken cell viability assay (AID 1919870); note: nearly all actives have a fitted effect of over 30% in size; note: potency is the fitted concentration of half-maximal effect
# How it was run: as §1
# [4] = Quantitative High-Throughput drug screen in 47 multiple myeloma cell lines against the NCATS MIPE library collection: RPMI8226_ATCC cell viability assay (AID 1919871); note: nearly all actives have a fitted effect of over 30% in size; note: potency is the fitted concentration of half-maximal effect
# How it was run: as §1
# [5] = Quantitative High-Throughput drug screen in 47 multiple myeloma cell lines against the NCATS MIPE library collection: OPM2_DSMZ cell viability assay (AID 1919872); note: nearly all actives have a fitted effect of over 30% in size; note: potency is the fitted concentration of half-maximal effect
# How it was run: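 Myeloma cell lines, 500 cells per well, exposed to MIPE 4.0 library compounds for 48 h at 37C, 5% CO2. Viability from ATP by CellTiter-Glo luminescence; normalised to DMSO (100%) and media-only (0%) wells.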
# [6] = Quantitative High-Throughput drug screen in 47 multiple myeloma cell lines against the NCATS MIPE library collection: KMS11_JCRBsus cell viability assay (AID 1919873); note: nearly all actives have a fitted effect of over 50% in size; note: potency is the fitted concentration of half-maximal effect
# How it was run: as §1
# [7] = Quantitative High-Throughput drug screen in 47 multiple myeloma cell lines against the NCATS MIPE library collection: KMS28BM_JCRB cell viability assay (AID 1919874); note: nearly all actives have a fitted effect of over 35% in size; note: potency is the fitted concentration of half-maximal effect
# How it was run: as §1
# [8] = qHTS drug screen for cell cycle checkpoint inhibitors in PARPi-resistant BRCA-mutant ovarian cancer cell lines. (AID 1963452; calls by dose curve; note: potency is the fitted concentration of half-maximal effect); settings: PEO1/OlaR viability, CellTiter-Glo luminescence, 96 h; for Z-AUC: stronger effect = lower value
# How it was run: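 PEO1, PEO4 and PEO1/OlaR ovarian cancer cells, 600 per well, exposed 96 h at 37C to a dilution series. Viability read by CellTiter-Glo luminescence, normalized to DMSO and empty wells; activity summarized as Z-AUC.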
# [9] = qHTS for identification of novel therapeutic agents for treatment of microphthalmiaassociated transcription factor (MiT) renal cell carcinoma (RCC) (AID 1963991; calls by dose curve; note: potency is the fitted concentration of half-maximal effect); settings: CellTiter-Glo, 48 h; for z-score: stronger effect = lower value
# How it was run: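 Three TFE3-fusion RCC lines (UOK109, UOK124, UOK145), 500 cells/well in complete medium, were treated with MIPE 4.0 compounds for 48 hours at 37 C. Viability was by CellTiter-Glo luminescence, normalized to DMSO (100%) and empty wells (0%); curves fitted over 11 concentrations.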
# [10] = Quantitative High-Throughput drug screen in 47 multiple myeloma cell lines against the NCATS MIPE library collection: UTMC2_PLB cell viability assay (AID 1919868); settings: CellTiter-Glo ATP luminescence, 48 h; viability (% of DMSO control): at 45.8 µM (top of the series); note: nearly all actives have a fitted effect of over 55% in size
# How it was run: as §1
# [11] = measured here: PEO1 parental Z-AUC
# [12] = TFE3-RCC UOK109 viability, measured here: UOK109 Z-AUC
# [13] = TFE3-RCC viability, measured here: UOK124 Z-AUC
# [14] = TFE3-RCC viability, measured here: UOK145 Z-AUC
Compound,Potency [1],Potency [2],Potency [3],Potency [4],Potency [5],Potency [6],Potency [7],Z-AUC [8],"Z-AUC [8, 11]",Z-AUC ([8]; measured here: PEO4 Z-AUC),"z-score [9, 12]","z-score [9, 13]","z-score [9, 14]",Potency [10],Potency [8],"Potency ([9]; TFE3-RCC UOK109 viability, active = Z-AUC below -0.8 in all three lines)"
O=C(CCCCCCC(=O)Nc1ccccc1)NO,0.833 µM (active),3.32 µM (active),3.32 µM (active),4.69 µM (active),4.69 µM (active),2.64 µM (active),2.09 µM (active),-0.11 (inactive),-0.486,-0.541,–,–,–,–,–,–
NS(=O)(=O)c1cccc2c1C(=O)c1cccc(O)c1C2=O,0.662 µM (active),0.187 µM (active),0.469 µM (active),0.833 µM (active),2.64 µM (active),0.105 µM (active),0.469 µM (active),-1.32 (inactive),-1.19,-1.74,–,–,–,–,–,–
CC(=Cc1ccccc1)C=C1SC(=S)N(CC(=O)O)C1=O,inactive,inactive,inactive,inactive,inactive,inactive,inactive,–,–,–,1.2,1.04,0.683,–,–,–
CCOC(=O)O[C@]1(C(=O)OCCl)CC[C@@H]2[C@H]3CCC4=CC(=O)C=C[C@]4(C)[C@@H]3[C@@H](O)C[C@@]21C,20.9 µM (active),inactive,inactive,0.118 µM (active),inactive,0.264 µM (active),inactive,–,–,–,0.509,0.837,2.11,–,–,–
C=C1C(=O)OC2C=C(C)CCC=C(C)CCC12 (stereo not drawn),8.33 µM (active),16.6 µM (active),18.7 µM (active),–,20.9 µM (active),20.9 µM (active),18.7 µM (active),–,–,–,0.459,0.643,0.399,inactive,–,–
CNC(=O)c1ccc2cc(C3(O)CCn4cncc43)ccc2c1 (stereo not drawn),inactive,inactive,inactive,inactive,inactive,inactive,inactive,-0.914 (inactive),-0.347,-0.305,0.41,0.546,0.539,–,–,–
COc1ccc(-c2coc3cc(O)cc(O)c3c2=O)cc1,inactive,–,inactive,inactive,inactive,inactive,inactive,1.34 (inactive),0.911,1.85,–,–,–,–,–,–
COc1ccc(-c2nc(N3CCOCC3)c3sc(CN(C)c4ncc(C(=O)NO)cn4)cc3n2)cn1,inactive,0.001 µM (active),–,–,0.0021 µM (active),inactive,inactive,–,-1.63,-1.69,-3.18,-4.67,-3.65,–,61.6 nM (active),26.4 nM (active)
C[C@H](NC(=O)C(=O)Nc1ccccc1C(C)(C)C)C(=O)N[C@@H](CC(=O)O)C(=O)COc1c(F)c(F)cc(F)c1F,inactive,inactive,–,14.8 µM (active),–,–,inactive,0.426 (inactive),0.799,1.06,–,–,–,–,–,–
CC1(C)S[C@H]2[C@H](NC(=O)[C@@H](N)c3ccc(O)cc3)C(=O)N2[C@@H]1C(=O)O,0.0743 µM (active),inactive,1.87 µM (active),–,inactive,18.7 µM (active),5.9 µM (active),–,–,–,–,–,–,–,–,–
CC(C(=O)O)c1ccc(-c2ccccc2)c(F)c1 (stereo not drawn),13.2 µM (active),–,14.8 µM (active),inactive,inactive,–,14.8 µM (active),–,–,–,–,–,–,–,–,–
Oc1ccc(C2CCN(c3ccnc4ccccc34)CC2)cc1O,14.8 µM (active),16.6 µM (active),13.2 µM (active),16.6 µM (active),–,18.7 µM (active),4.69 µM (active),0.817 (inactive),-0.32,0.401,–,–,–,–,–,–
CN1C[C@H]2c3ccccc3Oc3ccc(Cl)cc3[C@@H]2C1,4.18 µM (active),–,11.8 µM (active),inactive,inactive,–,–,–,–,–,–,–,–,–,–,–
COc1ccc(C2CC(c3ccccc3)=NN2c2ccc(S(N)(=O)=O)cc2)cc1 (stereo not drawn),16.6 µM (active),23.5 µM (active),26.4 µM (active),–,inactive,–,–,-0.424 (inactive),-0.864,-0.548,–,–,–,–,–,–
CC(C)[C@H](CO)Nc1nc(Nc2ccc(C(=O)O)c(Cl)c2)c2ncn(C(C)C)c2n1,23.5 µM (active),23.5 µM (active),–,–,–,–,–,-0.776 (inactive),0.263,0.0501,–,–,–,–,–,–
COc1cc(Nc2ncc(F)c(Nc3ccc4c(n3)NC(=O)C(C)(C)O4)n2)cc(OC)c1OC,1.66 µM (active),1.05 µM (active),–,4.18 µM (active),5.9 µM (active),–,inactive,–,–,–,–,–,–,–,–,–
COC1CCC(N(C(=O)C2CCC(C)CC2)c2cc(C3=CCCCC3)sc2C(=O)O)CC1 (stereo not drawn),14.8 µM (active),23.5 µM (active),–,inactive,inactive,–,inactive,-0.412 (inactive),-0.941,-0.935,0.459,1.37,0.333,–,–,–
